From PubChem BioAssay
Shown are actives, neighbours in structure and some others; about 8.1% of the full set was active somewhere.
Sfp PPTase inh = Sfp phosphopantetheinyl transferase inhibition; Q9F4F7; Biochemical Sfp PPTase activity, qHTS; Potency, µM, hits mostly inhibitors; 3.5% of 310,000 active; AID 1490;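 note: the enzyme is Sfp with the accession as filed and its product quenches rhodamine fluorescence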
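Sfp 15 nM + cpd, 15 min RT; start w/ rhodamine-CoA 5 uM, BHQ-2-YbbR 12.5 uM (final); 50 mM Hepes pH 7.6, 10 mM MgCl2, 0.01% NP-40, 0.01% BSA; read 525/598 nm at 0 and 30 min.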
Epigenetic reg = epigenetic control regulation, reporter derepression | murine LDR cells, GFP reporter derepression, 30 h | Potency, µM (doses to about 53.9 µM), usual class: activators | 0.2% of 280,000 active | AID 1865; note: nearly all actives have a fitted effect of over 60% in size
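Derepression of a silenced CMV-GFP reporter in murine LDR cells is scored by enumerating GFP-positive cells with a laser-scanning microplate cytometer after 30 hours of treatment at 37 C.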
VP16 counter = counter-screen for ROR gamma inhibitors: Gal4-VP16 reporter; Drosophila S2 Gal4-VP16 UAS-luciferase, luminescence, 20 h; Potency, µM (series often up to 53.6 µM), most hits filed as inhibitors; 3.5% of 310,000 active; AID 2546;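 note: Gal4-VP16 expression switched on by copper sulfate through the metallothionein promoter; nearly all actives have a fitted effect of over 50% in size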
ClpP mod = qHTS Assay for Activators of ClpP. ATP-dependent Clp protease proteolytic subunit (Bacillus subtilis (strain 168)), P80244. purified B. subtilis ClpP, FRET peptide cleavage, 20 min. Potency, µM (series often up to 57.5 µM). 1.9% of 340,000 active; active = well fitted falling curve with a large enough effect; inconclusive = small, poorly fitted or top-dose-only effect; inactive = no such curve, though single readings can be large or run the other way; note: the source files actives as falling curves though it sought activators and does not explain the sign; nearly all actives have a fitted effect of over 65% in size
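FRET quenching reversal measured ClpP activation: 10 microg/mL B. subtilis ClpP at pH 8 with the FRET-FV decapeptide, read at 430 nm after 320 nm excitation. The 20-min minus 0-min signal was scaled between DMSO/no-enzyme wells and ADEP (5.8 microM final).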
RORgamma inh = ROR gamma (mouse) transcription inhibition. Drosophila S2 Gal4-RORgamma UAS-luciferase reporter, 20 h. Potency, µM (top dose mostly 53.6 µM), actives largely listed as inhibitors. 5.4% of 310,000 active; note: nearly all actives have a fitted effect of over 60% in size
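ROR gamma transcriptional activity was tracked as Gal4-UAS luciferase output in stably transfected Drosophila Schneider cells, with compound added 1 hr before 700 uM copper sulfate induction and a 20 hr ambient-temperature incubation.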
PINK1 modulator = PINK1 expression modulation | PINK1 immunofluorescence, high-content cytometry, 24 h | Potency, µM (series often up to 76.6 µM), hits mostly activators | 0.2% of 410,000 active | AID 624263; active = well fitted activation curve with a large enough effect; inconclusive = small, poorly fitted or top-dose-only effect; cell line not stated here; note: nearly all actives have a fitted effect of over 65% in size
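Cells are seeded, rested 12 hours, then given compound at five concentrations or DMSO for 24 hours. After fixation, blocking and antibody staining, PINK1 amount and mitochondrial localization are scored; CCCP serves as control.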
Numbers stand for hits; – = inactive; ? = inconclusive; · = no result given; [ ] = remark or other dose. Unless noted, calls come from the whole dose curve; as a rule, active = well fitted curve in the direction sought with a large enough effect; inconclusive = small, poorly fitted or top-dose-only effect, or another doubt; inactive = no such curve, though single readings can be large; an effect the other way counts as inactive or inconclusive.

SMILES	Sfp PPTase inh	Epigenetic reg	VP16 counter	ClpP mod	RORgamma inh	PINK1 modulator
CCCCCCn1c(O)c(C=Nc2c(C)n(C)n(-c3ccccc3)c2=O)c(=O)[nH]c1=O	–	–	–	–	–	–
C=CCN1C(=O)/C(=C/c2ccc(N3CCOCC3)o2)C(=O)NC1=S	–	–	?	–	–	–
CCN(CC)CCSc1nc2ccccc2c(=O)n1-c1ccc(Cl)cc1	·	–	·	–	·	–
C=C(C)Cn1c(-c2cccs2)n[nH]c1=S	–	–	14µM	–	13µM	–
Cc1cc(OCC(=O)NCC2CCC(C(=O)O)CC2)c2c3c(c(=O)oc2c1)CCC3 (stereo unspecified)	–	·	–	–	–	–
CC(C)[C@H](NC(=O)[C@H](CCC(=O)O)NC(=O)[C@H](Cc1ccccc1)NC(=O)[C@@H](C)NC(=O)[C@@H](N)Cc1ccc(O)cc1)C(=O)N[C@H](C(=O)NCC(N)=O)C(C)C	–	·	–	·	–	·
COC(C(=O)C(O)C(C)O)C1Cc2cc3cc(OC4CC(OC5CC(O)C(OC)C(C)O5)C(OC(C)=O)C(C)O4)c(C)c(O)c3c(O)c2C(=O)C1OC1CC(OC2CC(OC3CC(C)(O)C(OC(C)=O)C(C)O3)C(O)C(C)O2)C(O)C(C)O1 (stereo unspecified)	–	·	1µM	·	1.3µM	·
Cc1cc(C(C#N)c2ccc(Cl)cc2)c(Cl)cc1NC(=O)c1cc(I)cc(I)c1O (stereo unspecified)	?	·	?	–	–	14.1µM
CCN(CC)c1ccc(N=Cc2c(O)n(-c3ccccc3)c(=O)[nH]c2=O)cc1	50µM	–	–	–	–	–
COC(=O)[C@@]1(Cc2ccccc2)[C@H]2c3cc(C(=O)N(C)C)[nH]c3C[C@H]2CN1C(=O)c1ccccc1	–	–	–	·	–	·
Cc1ccc(CC2C(=O)N(C)C(=O)N(C)C2=O)s1	35µM	–	·	–	–[0.365 µM]	–
COc1ccc(CNc2oc(-c3cccc4ccccc34)nc2P(=O)(OC)OC)cc1	50µM	–	–	–	–	–
O=C1NC(=O)N(CCC2=CCCCC2)C(=O)/C1=C\c1cccs1	50µM	?	?	–	?	–
COC(=O)C12CC3=CC(CC3=O)Cc3ccccc3[C@@H]1CNC2=O (stereo partly specified)	–	–	–	·	–	·
CN(C(=O)Cc1ccccc1)[C@H](CN1CCCC1)c1ccccc1	–	–	–	·	–	·
COc1ccc(C(=O)NC(=S)N2C[C@H]3C[C@H](C2)c2cccc(=O)n2C3)cc1OC	?	·	–	–	–	–
CCOc1cc(/C=C2\C(=O)NC(=O)N(C)C2=O)cc([N+](=O)[O-])c1O	28.2µM	–	–	·	–	–
CCOc1c(Cl)cc(CNCCc2c[nH]c3ccccc23)cc1OC	56.2µM	–	?	–	?	–
CCCC(C)c1nnc(NC(=O)CCS(=O)(=O)c2ccccc2)s1 (stereo unspecified)	18µM	·	–	·	–	–
CCN1CC2(OC(=O)c3ccccc3NC(C)=O)CCC(OC)[C@]34C1[C@H](CC23)[C@@]1(O)C[C@H](OC)[C@H]2CC4C1(O)[C@H]2OC (stereo partly specified)	–	·	–	·	–	·
C=CC(C)=O	·	·	–	·	–	·
C[C@@H]1O[C@H](O[C@@H]2C[C@@H](O)[C@]3(CO)[C@H]4[C@H](O)C[C@]5(C)[C@@H](C6=CC(=O)OC6)CC[C@@]5(O)[C@@H]4CC[C@]3(O)C2)[C@@H](O)[C@H](O)[C@H]1O	–	–	–	·	–	·
O=C(Nc1nccs1)C(Cl)(Cl)Cl	–	–	?	·	?	–
Nc1c(C(=O)NCCCc2ccccc2)c2nc3ccccc3nc2n1Cc1cccs1	–	–	?	?	?	–
COc1ccccc1CNCC(=O)Nc1cc(S(=O)(=O)N2CCCCC2)ccc1C	·	·	·	8.9µM	·	–
Nn1c(Cc2cccc3ccccc23)n[nH]c1=S	7.08µM	–	–	–	?	–
O=C(N/N=C/c1ccccc1OC(=O)N1CCOCC1)c1cccs1	–	–	13µM	·	2.5µM	–
Cc1occc1C(=O)Nc1ccccc1	–	·	–	·	–	·
COCCCOc1ccnc(CS(=O)c2nc3ccccc3[nH]2)c1C (stereo unspecified)	50.1µM	–	–	–	–	–
CCCCCc1cc(O)c2c(c1)OC(C)(C)C1CC=C(C)CC21 (stereo unspecified)	–	·	?	·	–	·
